Measured values from PubChem BioAssay (NCI).
Compounds without any hit were thinned out: in the full panel of roughly 83,000, 20% have a hit.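 Negative percent growth values reflect cell death: -40 means 40% of the cells present at the start died, and -100 means all died.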 Unmarked numbers belong to inactive results. Activity calls are given as the source filed them. Rule for the calls: active = growth percent below 10; inactive = the rest.

How the values were obtained:
Test in all cases: NCI-60 one-dose screen, 48 h (100 = growth as untreated, 0 = no growth, -100 = all killed)
Details in all cases: 10 µM unless noted
HCT-15 colon = tested on: HCT-15 colon
HT29 colon = tested on: HT29 colon
SNB-75 CNS = tested on: SNB-75 CNS
SNB-19 CNS = tested on: SNB-19 CNS
U251 CNS = tested on: U251 CNS
SK-MEL-5 melanoma = tested on: SK-MEL-5 melanoma
UACC-62 melanoma = tested on: UACC-62 melanoma
LOX IMVI melanoma = tested on: LOX IMVI melanoma
SK-MEL-28 melanoma = tested on: SK-MEL-28 melanoma
SK-MEL-2 melanoma = tested on: SK-MEL-2 melanoma
EKVX NSCLC = tested on: EKVX NSCLC
SN12C renal = tested on: SN12C renal
UO-31 renal = tested on: UO-31 renal
TK-10 renal = tested on: TK-10 renal
ACHN renal = tested on: ACHN renal
CAKI-1 renal = tested on: CAKI-1 renal
A498 renal = tested on: A498 renal
CCRF-CEM leukemia = tested on: CCRF-CEM leukemia
MOLT-4 leukemia = tested on: MOLT-4 leukemia
PC-3 prostate = tested on: PC-3 prostate

| SMILES | growth (HCT-15 colon) | growth (HT29 colon) | growth (SNB-75 CNS) | growth (SNB-19 CNS) | growth (U251 CNS) | growth (SK-MEL-5 melanoma) | growth (UACC-62 melanoma) | growth (LOX IMVI melanoma) | growth (SK-MEL-28 melanoma) | growth (SK-MEL-2 melanoma) | growth (EKVX NSCLC) | growth (SN12C renal) | growth (UO-31 renal) | growth (TK-10 renal) | growth (ACHN renal) | growth (CAKI-1 renal) | growth (A498 renal) | growth (CCRF-CEM leukemia) | growth (MOLT-4 leukemia) | growth (PC-3 prostate) |
| --- | --- | --- | --- | --- | --- | --- | --- | --- | --- | --- | --- | --- | --- | --- | --- | --- | --- | --- | --- | --- |
| CCCn1cnc2c(c1=N)C(c1ccc(OC)cc1)c1sc3c(CC)cccc3c1O2 (configuration not stated) | 18.9% | 5.9% (active) | 16.5% | 22% | 20.5% | 30.3% | 15.9% | 27.4% | 57.8% | 40.5% | 46.4% | 29.5% | 33.5% | 74.6% | 35.7% | 32.8% | -11.5% (active) | 4.77% (active) | 14.5% |  |
| CNC(=O)c1cc(-c2ccc(NC(=S)Nc3cc(C(F)(F)F)cc(C(F)(F)F)c3)cc2)nc2cccnc12 | 107% | 108% | 49.1% | 104% | 103% | 92.7% | 95.3% | 93.9% | 103% | 99.3% | 70% | 86.7% | 59.7% | 68.9% | 101% | 71.4% | 47.2% | 94.5% | 88% |  |
| COc1cc(-c2ccc3ncnc(NCc4ccccc4)c3c2)cnc1OC | 68.2% | 64.5% | -17.8% (active) | 74.4% | 81.7% | 70.8% | 47.1% | 41.2% | 63.2% | 76.5% | 6.53% (active) | 27.2% | 17.7% | -11.7% (active) | 19.9% | 6.95% (active) | -48.8% (active) | 54.8% | 32.1% |  |
| CC(C)(C)n1nnnc1C(Nc1cccc2c1OCO2)c1cc2cccc3ccc4cccc1c4c32 (configuration not stated) | 71% | 81.2% | 115% | 83.5% | 85.9% | 85% | 65.3% | 86.7% | 94.4% |  | 73.7% | 90.5% | 67.8% | 116% | 85.6% | 64.5% |  | -12.9% (active) | 67.1% |  |
| CC(=O)c1cc(C(=O)N2c3ccccc3Sc3ccccc32)n2ccc3ccccc3c12 | 29.2% | 14.8% | 34.6% | 49.1% | 37.8% | 37.3% | 21.4% | 41.4% | 62.7% | -77.5% (active) | 61.3% | 67.6% | 42.8% | 98.4% | 42.5% | 39.8% | 12.9% | 28% | 49.1% |  |
| C#C[C@]1(O)CC[C@H]2[C@@H]3CC=C4c5sc(-c6ccc(C)cc6)nc5CC[C@]4(C)[C@H]3CC[C@@]21C | -2.81% (active) | 98% | -8.57% (active) | 10.9% |  | -75.7% (active) | 2.15% (active) | -60.8% (active) | -57.2% (active) | -2.55% (active) | 54% | 59% | -7.05% (active) | 77.4% | 21.5% | 8.16% (active) | 113% | 6.48% (active) | -2.14% (active) | -19.9% (active) |
| C=CCN(C)S(=O)(=O)/N=C1\NC(=O)NC1=C(Cl)Cl | -77.2% (active) | 5.89% (active) | 100% | 58.4% | -10.2% (active) | 91.6% | 32.9% | -88.3% (active) |  | 90% | 62.8% | -22.5% (active) | 92.5% | 65.7% | -96.7% (active) | 2.82% (active) | 97.6% | -27.1% (active) | -19.7% (active) |  |
| COc1ccc(C(=O)Nc2ncc(Cc3ccccc3Cl)s2)cc1 | 9.87% (active) | -16.6% (active) | 28.8% | 23.7% | 14.6% | 2.6% (active) | 35.7% | 1.15% (active) | 64% | -1.02% (active) | 41.7% | 32.7% | 38.1% | 64.3% | 32.5% | 36.4% | -8.09% (active) | 18.7% | 13.8% |  |
| O=C(CSc1nnc(-c2ccc3nc(-c4ccccc4)[nH]c3c2)o1)Nc1ccc(C(=O)/C=C/c2ccccc2)cc1 | 110% | 108% | 113% | 99.9% | 98.2% | 98.3% | 97.1% | 97.3% | 103% | 103% | 106% | 98% | 87.4% | 110% | 102% | 103% | 95.9% | 107% | 93.2% |  |
| Cc1ccc2sc3c(c2c1)OC(N)=C(C#N)C3c1ccc(Cl)cc1 (configuration not stated) | 30.3% | 67.3% | 81.6% | 89.9% | 96.3% |  | 45.7% | 86.9% |  |  | 70.9% | 93.3% | 75.9% | 97.3% | 87.4% | 60.4% |  | 75.7% |  |  |
| N#Cc1cccc(/C(N)=N/C(N)=N/c2nc3ccccc3s2)c1 | 31.9% | 11.3% | 22.2% | 27.3% | 27.7% | 41.5% | 34.5% | 46.2% | 65.4% | 40.4% | 43.3% | 34.9% | 44.2% | 81.3% | 48.3% | 34% | -4.3% (active) | 6.56% (active) | 27.7% |  |
| CNC(=O)c1cc(Oc2ccc3nc(NC(=O)c4cccc(OC(F)(F)F)c4)sc3c2)ccn1 | 81.7% | 86% | 45.5% | 81.3% | 84.3% |  | 78.4% | 85.2% | 85.3% |  |  | 78.7% | 95.7% | 101% | 75.2% | 73.9% |  | 71.2% | 73.3% | 73% |
| COc1cc2nc(Cl)nc(Nc3cccc(C4=Nc5c(N)nc(N)nc5NC(c5ccc(F)cc5)C4)c3)c2cc1OC (configuration not stated) | 0.163% (active) | 9.87% (active) | 85.9% | 31.7% |  | 67.1% | 93% | -53.6% (active) | 94.6% | 86% | 89.6% | 81.9% | 91.8% | 112% | 97.3% | 88.8% | 77.9% | 5.4% (active) |  | 59.9% |
| Clc1nc2ccccc2nc1-c1nnc(C2CCCCC2)o1 | 71.7% | 109% | 97.2% | 98.7% |  | 98.8% | 96.4% | 66.6% | 104% | 102% | 98.8% | 101% | 92.7% | 105% | 99.2% | 89.5% | 89.3% | 84.9% | 109% | 95.8% |
| CCOC(=O)c1c(Nc2ccccc2)nn2c(-c3cccs3)ccnc12 | 53.8% | 80.3% | 88.8% | 98.2% | 88.6% | 70.9% | 84.6% | 73.7% | 90.7% |  | 88.8% | 91% | 82.6% | 107% | 88.3% | 78.8% |  | 58.8% | 74.5% |  |
| N/C(=N\C(N)=N\c1nc2ccccc2s1)c1ccncc1Cl | 33% | 18.8% | 7.82% (active) | 38.2% |  | 39.2% | 28% | 41.3% | 58.3% | 35.3% | 52.7% | 35.8% | 34.6% | 129% | 37.7% | 37.5% | 65.3% | 10.7% |  | 29.5% |
| Cc1ccc(-c2cc3nc(C(Cl)Cl)nc(-c4ccco4)n3n2)cc1 | 14.9% | 0.475% (active) | 66.8% | 8.51% (active) | 1.02% (active) | 90.1% | 37.9% | 92.2% | 5.86% (active) | 83.2% | 5.4% (active) | 66.4% | 33.6% | 29.2% | -19.9% (active) | -5.91% (active) |  | 89.3% | 94.2% |  |
